# Data published in PubChem BioAssay (NCATS).
# “And” between values parts separate entries of the source, which are not always exact repeats. Equal entries are not always repeated. Values without a mark were called inactive. Records with an inconclusive call do not appear. The source made the active and inactive calls. Unless noted, calls come from the whole dose curve; as a rule, active = well fitted curve in either direction with a large enough effect (not every such curve was filed as active); inconclusive = small, poorly fitted or top-dose-only effect, or another doubt; inactive = flat fitted curve, though single readings scatter.
# What was measured:
# [1] = AP1 Signaling Pathway (AID 357);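 note: ME-180 reporter cells stimulated with EGF at its EC50 level; % is set by controls: 0 for no effect and ±100 for the full control effect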
# In short: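 First, ME-180 AP-1-bla cells were cultured overnight at 37 °C in low-serum Opti-MEM. Next, titrated compounds with EC50 EGF were incubated 5 hours. Finally, CCF4 was added for 2.5 hours and the 460/530 nm ratio recorded.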
# [2] = molecular target: Cytochrome P450 1A2 (Homo sapiens) (UniProt P05177); test: p450-cyp1a2 (AID 410; calls by dose curve; note: potency is the fitted concentration of half-maximal effect;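 for activity change, negative = inhibition: -100% = full effect of reference inhibitor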)
# Sequence of Cytochrome P450 1A2 (Homo sapiens) (P05177 whole entry, looked up): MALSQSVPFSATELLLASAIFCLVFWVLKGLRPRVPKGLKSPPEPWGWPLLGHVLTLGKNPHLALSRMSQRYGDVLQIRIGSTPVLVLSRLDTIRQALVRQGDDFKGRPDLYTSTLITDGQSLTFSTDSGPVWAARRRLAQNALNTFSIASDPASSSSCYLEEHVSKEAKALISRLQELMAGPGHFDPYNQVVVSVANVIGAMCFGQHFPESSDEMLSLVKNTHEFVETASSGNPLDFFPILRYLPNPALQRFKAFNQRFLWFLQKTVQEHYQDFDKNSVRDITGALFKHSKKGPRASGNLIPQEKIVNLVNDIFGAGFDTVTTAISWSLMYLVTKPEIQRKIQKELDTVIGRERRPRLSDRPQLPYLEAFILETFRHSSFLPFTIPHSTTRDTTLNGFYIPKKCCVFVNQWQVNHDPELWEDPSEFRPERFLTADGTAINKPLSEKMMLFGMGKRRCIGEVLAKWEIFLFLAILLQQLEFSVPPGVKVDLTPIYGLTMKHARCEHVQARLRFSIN
# In short: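 Inhibition was calculated relative to 57 uM furafylline (full inhibition). The reaction used human CYP1A2 at 20nM with Luciferin-ME at its Km, 100uM, driven by an NADPH-regenerating system for 60 min at room temperature.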
# [3] = Cell Viability - BJ (AID 421; calls by dose curve;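 note: potency is the fitted concentration of half-maximal effect; cells exposed to compound for 40 hours at 37 °C before readout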); conditions: BJ fibroblast viability, qHTS
# In short: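 Normal human BJ foreskin fibroblasts, 1500/well in complete medium, treated 40 hr at 37 °C. Cellular ATP by CellTiter-Glo luminescence; normalized to DMSO and 100 uM tamoxifen, AC50 from Hill fit.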
# [4] = Cell Viability - Hek293 (AID 427;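 active = compounds whose dose-response curve shows a full or clear partial loss of cell viability, called from curve shape rather than a numeric limit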;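 note: potency is the fitted concentration of half-maximal effect; cells exposed to compound for 40 hours at 37 °C before reading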); conditions: qHTS
# In short: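 HEK293 cells in complete medium were exposed to compound for 40 hr at 37 °C, then cellular ATP was read by CellTiter-Glo luminescence. Data were normalized to DMSO (basal) and 100 uM tamoxifen (100% inhibition), and AC50 came from Hill fits.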
# [5] = Cell Viability - HepG2 (AID 433; calls by dose curve;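 note: potency is the fitted concentration of half-maximal effect; potency for ATP loss meaning cytotoxicity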); conditions: qHTS
# In short: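 ATP luminescence (CellTiter-Glo) after 40 h compound exposure, 37 °C, HepG2, 1500 cells/well, complete medium. Normalized: DMSO = basal, 100 uM tamoxifen = 100% inhibition. AC50 via standard Hill equation.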
# [6] = Cell Viability - MRC5 (AID 434; calls by dose curve;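 note: potency is the fitted concentration of half-maximal effect; potency reflects cytotoxicity seen as loss of intracellular ATP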); conditions: MRC5 lung fibroblast viability, qHTS
# In short: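 qHTS cytotoxicity in human lung fibroblast MRC5 cells; 40 hr treatment, 37 °C; cellular ATP by luciferase luminescence; DMSO = 0%, 100 uM tamoxifen = 100% inhibition; Hill-fit AC50.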
# [7] = Stat Signaling Pathway (AID 446);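 note: ME-180 cervical cancer cells given 40 pM IL-6 alongside compound; SIE-controlled beta-lactamase reporter measured as 460/530 nm FRET emission ratio; % is set by controls: 0 for no effect and ±100 for the full control effect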
# In short: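 ME-180 cells carrying a SIE-driven beta-lactamase reporter are stimulated with 40 pM IL-6 for 5 h at 37C in the presence of compound. The 460/530 nm FRET substrate ratio is read after 2.5 h at RT. Data are normalised to 300 pM IL-6 and to 125 nM JAK inhibitor controls.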
# [8] = NFAT Signaling Pathway (AID 444); conditions: Jurkat NFAT-bla M1, carbachol, beta-lactamase ratio, 5 h;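 note: carbachol stimulus at about its EC50 of 1 µM final; % is set by controls: 0 for no effect and ±100 for the full control effect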
# In short: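 Read-out: CCF4 FRET ratio (460 nm/530 nm) after 1 h RT dye loading, used for %activity and AC50 from titration series. Cells: Jurkat NFAT-β-lactamase/M1 line, treated with compound plus 1 uM carbachol for 5 h, 37 °C.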
# [9] = molecular target: Glucocorticoid receptor (Homo sapiens) (UniProt P04150); test: GR-GFP Redistribution (AID 450;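 active = compounds whose dose series gives a full or clear partial fitted curve of increased nuclear translocation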; note: potency is the fitted concentration of half-maximal effect); conditions: U2OS GR-GFP nuclear translocation, laser cytometry, 2 h
# Sequence of Glucocorticoid receptor (Homo sapiens) (P04150 whole entry, looked up, the tested form may be a part): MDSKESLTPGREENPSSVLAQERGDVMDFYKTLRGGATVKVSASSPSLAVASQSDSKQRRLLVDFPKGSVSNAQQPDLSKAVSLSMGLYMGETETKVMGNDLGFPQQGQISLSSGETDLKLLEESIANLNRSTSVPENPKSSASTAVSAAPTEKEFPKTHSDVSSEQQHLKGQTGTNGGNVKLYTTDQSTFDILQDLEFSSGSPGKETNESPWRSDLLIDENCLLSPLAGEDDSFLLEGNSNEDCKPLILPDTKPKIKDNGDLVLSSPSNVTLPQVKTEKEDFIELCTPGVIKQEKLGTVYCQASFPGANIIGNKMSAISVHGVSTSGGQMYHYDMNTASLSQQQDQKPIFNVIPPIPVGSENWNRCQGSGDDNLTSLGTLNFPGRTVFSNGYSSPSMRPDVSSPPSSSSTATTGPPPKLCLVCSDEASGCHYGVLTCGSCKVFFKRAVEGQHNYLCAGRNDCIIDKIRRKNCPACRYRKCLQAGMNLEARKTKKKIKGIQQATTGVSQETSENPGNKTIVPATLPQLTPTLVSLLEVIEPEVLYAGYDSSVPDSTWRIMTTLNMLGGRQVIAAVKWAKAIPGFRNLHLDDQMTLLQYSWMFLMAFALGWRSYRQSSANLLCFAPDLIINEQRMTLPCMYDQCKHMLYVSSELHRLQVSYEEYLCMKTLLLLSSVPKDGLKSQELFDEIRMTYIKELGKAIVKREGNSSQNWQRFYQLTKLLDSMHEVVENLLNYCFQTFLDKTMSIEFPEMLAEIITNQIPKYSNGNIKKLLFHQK
# [10] = molecular target: Glucocorticoid receptor (Homo sapiens) (UniProt P04150); test: GR-EFC Redistribution (AID 451; calls by dose curve; note: potency is the fitted concentration of half-maximal effect); conditions: CHO-K1 GR-EFC translocation, beta-gal luminescence, 2 h
# In short: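 Translocation of GR-ED fusion to nuclear EA restores b-gal, read by luminescence after 1 h room-temperature detection. Engineered CHO-K1 biosensor cells, 1,000/well, exposed 2 h at 37 C to titrations up to 46 uM final.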
Structure (SMILES),outcome [1],Potency [2],Potency [3],Potency [4],Potency [5],Potency [6],outcome [7],"activity change, negative = inhibition ([8]; at 38 µM (top of the series))",Potency [9],Potency [10],"activity change, negative = inhibition ([8]; at 17.2 µM (top of the series))"
CC(=O)Nc1ccc(O)cc1,inactive,inactive,> 92 µM,> 92 µM,> 92 µM,> 92 µM,inactive,–,–,–,–
Cc1nc2n(c(=O)c1CCN1CCC(c3noc4cc(F)ccc34)CC1)CCCC2,inactive,inactive,–,–,–,–,inactive,–,–,–,–
CCCCc1ccc2nc(NC(=O)OC)[nH]c2c1,inactive,501 nM (active),–,–,–,–,inactive,–,–,–,–
Nc1nc(OCc2ccccc2)c2[nH]cnc2n1,inactive,1000 nM (active),–,–,–,–,inactive,-5.61%,> 46 µM,> 46 µM,–
COc1ccccc1N1CCN(CCN(C(=O)C2CCCCC2)c2ccccn2)CC1,inactive,inactive,–,–,–,–,inactive,3.68%,> 46 µM,> 46 µM,–
c1ccc2[nH]c(-c3cscn3)nc2c1,inactive,126 nM (active),> 92 µM,> 92 µM,> 92 µM,> 92 µM,inactive,–,> 20.6 µM,> 20.6 µM,-19.5% and -28.1%
NS(=O)(=O)c1cc(C(=O)O)c(NCc2ccco2)cc1Cl,inactive,–,> 92 µM,> 92 µM,> 92 µM,> 92 µM,inactive,–,–,–,-8.48%
CCC1=C(C)CN(C(=O)NCCc2ccc(S(=O)(=O)NC(=O)NC3CCC(C)CC3)cc2)C1=O (centres undefined),inactive,inactive,–,–,–,–,inactive,–,> 20.6 µM,> 20.6 µM,4.19%
CCc1nc(N)nc(N)c1-c1ccc(Cl)cc1,inactive,10000 nM (active),> 92 µM,1.64 µM (active),1.05 µM (active),> 92 µM,inactive,–,> 20.6 µM,> 20.6 µM,-6.33% and 6.33%
CN1C(C(=O)Nc2ccccn2)=C(O)c2sccc2S1(=O)=O,inactive,inactive,–,–,–,–,inactive,–,> 20.6 µM,> 20.6 µM,9.83%
O=c1c(O)c(-c2cc(O)c(O)c(O)c2)oc2cc(O)cc(O)c12,inactive,5.01 µM (active) and 2 µM (active) and 7.94 µM (active),–,–,–,–,inactive,11.8%,> 46 µM and > 20.6 µM,> 46 µM and > 20.6 µM,-3.39%
Nc1ccc(S(N)(=O)=O)cc1,inactive,–,> 92 µM,> 92 µM,> 92 µM,> 92 µM,inactive,–,> 20.6 µM,> 20.6 µM,-0.0158%
NC(=NCc1ccccc1)NC(=O)c1nc(Cl)c(N)nc1N,inactive,12.6 µM (active) and 10 µM (active),–,–,–,–,inactive,-27.8%,> 46 µM and > 20.6 µM,> 46 µM and > 20.6 µM,-15.5%
CCOc1cc(CC(=O)N[C@@H](CC(C)C)c2ccccc2N2CCCCC2)ccc1C(=O)O,inactive,inactive,–,–,–,–,inactive,–,2.1 µM (active),> 20.6 µM,-1.28%
CC1(C)NC(=O)N(c2ccc([N+](=O)[O-])c(C(F)(F)F)c2)C1=O,inactive,12.6 µM (active) and 3.16 µM (active) and 2.51 µM (active),–,–,–,–,inactive,1.13%,–,–,-3.85%
Cc1cccc(C#Cc2ccccc2)n1,inactive,631 nM (active) and 158 nM (active),–,–,–,–,inactive,-6.27%,> 46 µM,> 46 µM,–
O=C1c2ccccc2-c2n[nH]c3cccc1c23,inactive,126 nM (active) and 15.8 nM (active),–,–,–,–,–,6.14%,–,–,–
NNc1nncc2ccccc12,inactive,3.16 µM (active) and 1 µM (active),–,–,–,–,inactive,8.48%,> 46 µM and > 20.6 µM,> 46 µM and > 20.6 µM,-29.1%
